SARS PLP yeast = SARS-CoV PLP inhibition in yeast. S. cerevisiae expressing SARS-CoV PLpro, growth rescue. Potency, µM (series often up to 32.9 µM), for inactives: at the top dose activity, positive = growth rescue, hits mostly activators. hit rate 0.19% among 330,000. AID 485353; calls by dose curve; note: 0% is about no effect; nearly all actives have a fitted effect of over 55% in size
Pf growth 48h = inhibits P. falciparum growth in the first generation, 48 h | P. falciparum luciferase growth in erythrocytes, 48 h | Potency, µM (top dose mostly 28.7 µM), for inactives: at the highest dose activity change, negative = inhibition, usual class: inhibitors | hit rate 5.9% among 310,000; note: % is set by controls: 0 for no effect and ±100 for the full control effect
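First compound was added to culture medium, then infected red cells at 0.1% parasitemia and 2% hematocrit (final). After incubation at 37 C under 5% CO2, luciferase detection reagent was dispensed and light output recorded.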
Pf growth 96h = P. falciparum growth inhibition at 96 hours; P. falciparum luciferase reporter growth, 96 h; hit rate 6.9% among 320,000; Potency, µM (highest dose often 28.7 µM), without a hit: at the highest dose activity change, negative = inhibition, actives largely listed as inhibitors; note: % is set by controls: 0 for no effect and ±100 for the full control effect
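Compounds incubated with erythrocytes infected by luciferase-expressing P. falciparum (2% hematocrit, 0.05% parasitemia final) for 96 hours, 37 C in 5% CO2. Growth inhibition scored as decreased luciferase luminescence.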
AMA1 RON2 block = AMA1-RON2 (P. falciparum) interaction inhibition | hit rate 0.2% among 360,000 | Potency, µM (doses to about 58.2 µM), for inactives: at the highest dose activity change, negative = inhibition, usual class: inhibitors | AlphaScreen AMA1-biotinylated RON2 peptide binding;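 note: 0% = vehicle wells and -100% = peptide control; nearly all actives have a fitted effect of over 45% in size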
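AMA1 (3D7) with his tag at 25 nM final met compounds first, then biotinylated RON2 peptide at 25 nM; detection used donor plus acceptor beads, 10 µg/mL apiece, read by AlphaScreen after 30 min at room temperature.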
Active calls of the source: *; u = inconclusive; x = no result shown. An excerpt weighted towards active compounds, which were near 9.4% of everything screened. Unless noted, calls come from the whole dose curve; as a rule, active = well fitted curve in the direction sought with a large enough effect; inconclusive = small, poorly fitted or top-dose-only effect, or another doubt; inactive = no such curve, though single readings can be large; an effect the other way counts as inactive or inconclusive. Potency is the fitted concentration of half-maximal effect.

SMILES | SARS PLP yeast | Pf growth 48h | Pf growth 96h | AMA1 RON2 block
O=C(c1ccccc1)N1CCN(c2ncccn2)CC1 | 7% | 9% | 62% | 1%
Cc1c(OC(C)C(=O)NCc2cccnc2)ccc2c3c(c(=O)oc12)CCCC3 (stereo unspecified) | -5% | -16% | 12µM* | 3%
Cc1cc(C)n(C(=O)CNC(=O)c2ccccc2Br)n1 | -8% | 13% | 25% | -14%
CC1=CC(=C(C#N)C#N)C=C(C)N1Cc1ccccc1 | 2% | u | 4.7µM* | 4%
O=C1CN(C(=O)NCC(=O)N2CCCC2)c2ccccc2N1 | 1% | 18% | -2% | 0%
COc1ccc(CCNC(=O)c2ccc(Cl)c(S(=O)(=O)N3CCCC3)c2)cc1 | 2% | 12µM* | 6.6µM* | 5%
Cc1cc(C)n2nc(SCc3ccc(F)cc3Cl)nc2n1 | -4% | u | u | -2%
Cc1c(Cl)cccc1NC(=O)CSc1nnc(CCNC(=O)OC(C)(C)C)o1 | 5% | -4% | 10µM* | -11%
CCCCN(C)C(=O)Cn1cnc2sc(C)c(S(=O)(=O)N3CCN(c4ccccc4OC)CC3)c2c1=O | -7% | 12µM* | 3% | -1%
CC1(C)[C@@H]2CC[C@]1(C)[C@@H](OC(=O)CSC#N)C2 | x | -12% | -19% | x
CCOc1ccc(CCN2C(=O)C(=O)N([C@H](CCCN(C)Cc3ccccc3)CNCc3ccccc3)C[C@@H]2C(C)C)cc1 | 3% | 9.3µM* | 3.7µM* | x
O=C(Nc1ccccn1)c1cccc(S(=O)(=O)N2CCCc3ccccc32)c1 | -4% | 7.4µM* | 10µM* | 4%
COc1ccc(C(CNC(=O)C(CCSC)NC(=O)c2ccccc2Cl)N2CCCC2)cc1 (stereo unspecified) | 4% | u | u | -11%
CCOC(=O)C1CCCN(CCCc2ccccc2)C1 (stereo unspecified) | -1% | -29% | 3.3µM* | 11%
O=C1CCc2cc(S(=O)(=O)NCCCC(=O)N3CCN(Cc4ccc5c(c4)OCO5)CC3)ccc2N1 | 5% | -46% | 13µM* | 6%
O=C(NCCCn1ccnc1)c1cc2nc(-c3ccc(Br)cc3)cc(C(F)(F)F)n2n1 | -4% | u | 4.1µM* | -6%
COc1cccc(C(=O)CN2CCN(S(=O)(=O)c3cccc([N+](=O)[O-])c3)CC2)c1 | -22% | -2% | 0.41µM* | 40%
Cc1ccc(N=Cc2ccc(N(C)C)cc2)cc1C | -3% | 16% | u | 4%
O=C(c1ccc([N+](=O)[O-])o1)N1CCOCC1 | -2% | u | 3.3µM* | -2%
CN(C)c1cccc(C(=O)OCc2cc(=O)oc3cc(O)ccc23)c1 | -6% | 12µM* | x | -28%
Cc1ccc(Nc2nc(N)nc(CN3CCN(c4ccccc4F)CC3)n2)cc1 | 7% | u | 6.6µM* | u
CCOCC(=O)Nc1c(C(=O)Nc2ccc3c(c2)OCO3)oc2ccccc12 | 5% | 107% | 124% | 15%
Oc1cc(Nc2cccnc2)cc2cccnc12 | -4% | 10µM* | 4.1µM* | x
O=C(/C=C/c1ccccc1)NCCCNC(=O)/C=C/c1ccccc1 | 0% | u | 8.3µM* | 3%
COc1ccc(CN2CC(C(=O)NCCCN3CCCCC3)CC2=O)cc1 (stereo unspecified) | 0% | 23% | -3% | 6%
SMILES | SARS PLP yeast | Pf growth 48h | Pf growth 96h | AMA1 RON2 block
O/N=C/c1cccc[n+]1CCCCCC[n+]1ccccc1/C=N/O | -3% | u | u | 18%
CC(C(=O)O)N1C(=O)c2ccccc2C1=O (stereo unspecified) | -7% | x | -2% | 5%
COc1ccc(C(C(=O)NC2CCCCC2)N(Cc2ccco2)C(=O)c2snc(C(N)=O)c2N)cc1 (stereo unspecified) | 6% | u | u | -3%
CC1(C)Cc2c(c(-c3ccco3)nc3sc4c(NCCN5CCOCC5)ncnc4c23)CO1 | 21% | 8.3µM* | u | -5%
O=C(O)c1ccc2c(c1)C(=O)N(c1nccs1)C2=O | 1% | 3.3µM* | 7% | -20%
Cc1cc(C)nc(Nc2nc(C(N)Cc3ccc(C(F)(F)F)cc3)cs2)n1 (stereo unspecified) | x | x | x | 28%
Nc1cc(S(=O)(=O)c2ccc(O)c(N)c2)ccc1O | 2% | 0% | 4% | -3%
CN1C[C@@H]2C(c3ccccc3)C3(c4ccccc4)CC2(C3)[C@H]1c1ccccc1 (stereo partly specified) | 2% | u | u | u
CCNC(=O)Cc1c(OC)ccc2cc(Br)ccc12 | 13% | -2% | 12% | 1%
COc1cc(/C=C2\SC(N)=NC2=O)cc(Cl)c1O | -4% | 56% | u | 0%
CCCCn1c2nc3ccccc3nc2c2c(=O)n(C(C)CC)cnc21 (stereo unspecified) | -6% | 19% | 9% | 37%
Cc1ccc(NC(=S)NN2CCOCC2)c(C)c1 | 6% | 19% | 15µM* | -6%
Cc1nc2sc3c(c2c(=N)n1N)CC(C)(C)OC3 | 1% | 2% | 13% | 47%
Cc1ccc([N+](=O)[O-])cc1S(=O)(=O)Nc1ccc(-c2ccc(N3CCOCC3)nn2)cc1 | 3% | u | u | -3%
Cc1ccc(-c2n[nH]c(=O)c3ccccc23)cc1S(=O)(=O)NCC1CCCO1 (stereo unspecified) | 3% | -10% | u | -3%
O=C1N(Cc2cccnc2)C[C@@H]2C[C@@H](c3ccc4nonc4c3)N3CCC[C@@]123 | -1% | 2% | 23% | -13%
CC(C)COC(=O)CCn1[nH]c(=O)c2ccccc2c1=O | 0% | x | 12% | 17%
COc1cc(C(=O)N/N=C(\C)c2ccccn2)cc(OC)c1OC | 3% | 17% | 18% | 12%
Cc1cc2c(=O)n(C)c(SCC(=O)NC3CCCC3)nc2s1 | 1% | u | 13% | -21%
COc1ccc(C(=O)NCCc2ccccc2)cc1[N+](=O)[O-] | 3% | 45% | 18% | 4%

Screening results from PubChem BioAssay.
